Source: PubChem BioAssay (Tox21)
Inconclusive results are not listed. Unmarked numbers belong to inactive results. Active and inactive are the calls of the source. Calls come from the whole dose curve; as a rule, active = well fitted cell-killing curve with a large enough effect in the repeat runs; inconclusive = weak or mixed curves, or effect the other way; inactive = flat fitted curve, though single readings scatter.

Assay: Human pregnane X receptor (PXR) small molecule agonists, qHTS cell viability counter screen (AID 1346977); note: nearly all actives have a fitted effect of over 50% in size
Settings: PXR-Luc HepG2 viability, CellTiter-Fluor, 24 h; series mostly up to 92.4 µM; activity change, negative = cytotoxicity: at the top concentration
Text: U.S. Tox21 Program National Center for Advancing Translational Sciences [NCATS] NIH Chemical Genomics Center [NCGC] U.S. Environmental Protection Agency [EPA] National Institutes of Environmental Health Sciences [NIEHS] National Toxicology Program [NTP] U.S. Food and Drug Administration [FDA] Tox21 Assay Overview: The human pregnane X receptor (hPXR) regulates the expression of several drug metabolizing enzymes and induction of these proteins is a major mechanism for developing drug resistance in cancer. One such key enzyme catalyzing the drug metabolism is cytochrome P450 3A4 (CYP3A4). Changes in CYP3A4 expression affect drug metabolism, thereby reducing the therapeutic efficacy and altering toxicological response to a drug and which finally causes adverse drug interaction. To screen Tox21 libraries for compounds that activate hPXR-mediated CYP3A4 gene expression, PXR-Luc HepG2 cells were used. Also cytotoxicity of the compounds was tested in parallel by measuring the cell viability using CellTiter-Fluor assay system in the same wells.
Tox21 Assay Protocol Summary: PXR-Luc HepG2 cells were dispensed at 2,000 per well in 5uL of assay medium containing 5% charcoal-stripped FBS into white solid bottom 1536-well plates (Corning Life Sciences, Corning, NY) using a Multidrop Combi (Thermo Scientific, Waltham, MA) dispenser. The assay plates were incubated at 37 C and 5% CO2 for 5hr, and then 23nL of compounds dissolved in DMSO and positive control were transferred using a Pintool station (Wako, San Diego, CA). The assay plates were incubated at 37C and 5% CO2 for 24hr. For cytotoxicity read, after 23hr incubation at 37C, 1uL CellTiter-Fluor reagent (Promega Corporation, Madison, WI) was added to each well of the assay plates using Flying Reagent Dispenser (FRD, Aurora Discovery, San Diego, CA). After 1hr incubation at 37C and 5% CO2, the fluorescence signal was quantified using a ViewLux plate reader (PerkinElmer, Shelton, CT).
% is set by controls: 0 for no effect and ±100 for the full control effect; potency is the fitted concentration of half-maximal effect.

SMILES | activity change, negative = cytotoxicity | Potency
O=C(c1ccc(Cl)cc1)c1ccc(Cl)cc1 | 2.9% | –
N#C[C@@H]1CC(F)(F)CN1C(=O)CNC1CC2CCC(C1)N2c1ncccn1 (stereo not given in full) | 34.3% | –
CCCCOC(=O)C(C)Oc1ccc(Oc2ccc(C(F)(F)F)cn2)cc1 (stereo not given) | 5.81% | –
C=CC(=O)NC(C)(C)C | 9.28% | –
O=C(O)c1ccccc1[N+](=O)[O-] | 0.09% | –
C/C(=C(\CCO)SS/C(CCO)=C(\C)N(C=O)Cc1cnc(C)nc1N)N(C=O)Cc1cnc(C)nc1N | 10.4% [at 42.5 µM] | –
CCCCCCCCCCCCSC#N | -0.426% | –
CC[C@H](NC(C)C)[C@H](O)c1ccc(O)c2[nH]c(=O)ccc12 | 14% [at 42.5 µM] | –
CC(C)(C)N | 6.14% | –
CCCc1nc(C)c2c(=O)[nH]c(-c3cc(S(=O)(=O)N4CCN(CC)CC4)ccc3OCC)nn12 | -2.34% [at 42.5 µM] | –
Cc1cc(C)n(CO)n1 | -2.51% | –
Clc1cccc(C(c2ccc3nc[nH]c3c2)n2ccnc2)c1 (stereo not given) | -1.67% [at 42.5 µM] | –
CC/C=C/CCO | 9.51% | –
CCOC(OCC)OCC | 14.6% | –
CC(C)C[C@H](NC(=O)[C@H](Cc1ccccc1)NC(=O)c1cnccn1)B(O)O | – | 42.2 nM (active)
CCCCCO | 3.34% | –
CC(C)=CCC[C@H](C)CCO | 5.56% | –
CCOc1ccccc1O | 6.56% | –
[O-][n+]1ccc(Cl)cc1 | 3.69% | –
CCOC(=O)CC(O)(CC(=O)OCC)C(=O)OCC | 8.9% | –

SMILES | activity change, negative = cytotoxicity | Potency
COC(=O)/C=C/C(C)=C\C=C\C(C)=C\C=C\C=C(C)\C=C\C=C(C)\C=C\C(=O)O | -9.68% | –
CCC(=O)O[C@]1(C(=O)COC)[C@@H](C)C[C@H]2[C@@H]3CCC4=CC(=O)C=C[C@]4(C)C3(F)[C@@H](O)C[C@@]21C (stereo not given in full) | 5.75% [at 42.5 µM] | –
Nc1ncnc2c1ncn2[C@@H]1O[C@H](CO)[C@@H](O)[C@H]1O | 0.949% [at 42.5 µM] | –
O=C(C1CCCCC1)N1CC(=O)N2CCCc3ccccc3C2C1 (stereo not given) | 0.153% [at 42.5 µM] | –
C1CCN(CN2CCCCC2)CC1 | 0.429% | –
C[Si](C)(C)O[Si](C)(C)O[Si](C)(C)C | 4.08% | –
FC1(F)C(F)(F)C(F)(F)C2(F)C(F)(C1(F)F)C(F)(F)C(F)(F)C1(F)C(F)(F)C(F)(F)C(F)(F)C(F)(F)C12F (stereo not given) | 29.8% | –
CCCCC(CC)COCCC#N (stereo not given) | 9.59% | –
CCC1=C(C)CN(C(=O)NCCc2ccc(S(=O)(=O)NC(=O)NC3CCC(C)CC3)cc2)C1=O (stereo not given) | -4.22% [at 42.5 µM] | –
O=c1[nH][nH]c2ccccc12 | -0.475% | –
Cc1ccccc1CCO | 11% | –
CCCCCCCCCCCCCCCCN | 6.74% [at 42.5 µM] | –
CCC[Si](OC)(OC)OC | -0.621% | –
CNc1ccccc1 | 12.4% | –
CC(CN=Cc1ccccc1O)N=Cc1ccccc1O (stereo not given) | 19.1% | –
OCC(O)c1ccccc1 (stereo not given) | 1.73% | –
c1ccc(CCNc2nc(-c3ccccc3)cs2)cc1 | -3.43% [at 42.5 µM] | –
O=[N+]([O-])c1cccc(I)c1 | 2.73% | –
CC(C)(C)c1ccc(CCC=O)cc1 | -0.485% | –
COc1ccc(C(=O)c2ccc(C)cc2)c(O)c1 | -4.74% | –
